aSyn rescue: rescues yeast growth from alpha-synuclein toxicity; Yeast expressing alpha-synuclein, growth rescue, BacTiter-Glo, 24 h; Potency, µM (titrated, usually from 46.1 µM), actives largely listed as activators; 0.14% of 370,000 active; also: nearly all actives have a fitted effect of over 65% in size
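Galactose-induced alpha-syn yeast (OD600=0.02, raffinose-pregrown) + pinned cpd, 24 hr, 30 deg C; growth by BacTiter-Glo luminescence. Growth restoration scores as activation.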
Abeta rescue: A-beta toxicity reversal in yeast | yeast expressing A-beta42, growth rescue, OD600, 48 h; response scale: 0% DMSO, 100% iron-clioquinol control | Potency, µM (doses to about 46.1 µM), usual class: activators | 0.063% of 410,000 active; also: nearly all actives have a fitted effect of over 55% in size
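Growth rescue measured by 600 nm absorbance after 48 h yeast culture at 30 C with compound. Values normalized between DMSO and an equimolar ferric chloride plus clioquinol control.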
ClpP mod: qHTS Assay for Activators of ClpP. ATP-dependent Clp protease proteolytic subunit (Bacillus subtilis (strain 168)), P80244. purified B. subtilis ClpP, FRET peptide cleavage, 20 min. Potency, µM (doses to about 57.5 µM). 1.9% of 340,000 active; active = well fitted falling curve with a large enough effect; inconclusive = small, poorly fitted or top-dose-only effect; inactive = no such curve, though single readings can be large or run the other way; also: the source files actives as falling curves though it sought activators and does not explain the sign; nearly all actives have a fitted effect of over 65% in size
Target sequence (P80244 whole entry, looked up): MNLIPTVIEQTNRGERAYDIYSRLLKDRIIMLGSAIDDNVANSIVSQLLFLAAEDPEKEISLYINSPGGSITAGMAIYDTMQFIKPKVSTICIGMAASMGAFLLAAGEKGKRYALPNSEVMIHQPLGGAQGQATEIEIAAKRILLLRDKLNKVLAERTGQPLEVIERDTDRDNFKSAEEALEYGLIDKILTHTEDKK
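Purified B. subtilis ClpP, 10 microg/mL final in Tris/HCl pH8 with KCl, BSA, glycerol and Tween-20, cleaved an Abz/nitrotyrosine-quenched decapeptide. Fluorescence (ex 320, em 430) was read at 0 and 20 min at room temperature. Delta was normalized to 5.8 microM ADEP and DMSO/no-enzyme controls.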
Mm-Cpn inhibitor: inhibitors of Methanococcus maripaludis chaperonin TRiC (MmCpn) | Potency, µM (highest dose often 76.9 µM), actives largely listed as inhibitors | 0.031% of 330,000 active | purified Mm-Cpn ATPase, ADP Transcreener TR-FRET | AID 504842; also: nearly all actives have a fitted effect of over 80% in size
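ATPase read-out: TR-FRET ADP immunoassay (anti-ADP Eu cryptate vs ADP-d2), ex 320 nm, em 590/665 nm; signal drops as ADP forms. Enzyme 25 nM, ATP 10 uM, 30 min at 37°C after 10 min compound preincubation.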
FUS suppressor: FUS proteinopathy suppression in yeast | AID 1347120 | 0.24% of 390,000 active | Potency, µM (series often up to 76.6 µM), hits mostly activators | S. cerevisiae FUS-expressing, growth rescue, OD600, 24 h; also: nearly all actives have a fitted effect of over 55% in size
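Yeast FUS proteinopathy model; galactose-induced FUS (2%), starting OD 0.005. Cpds in dilution series, 24hr, 30C, 99% humidity. Abs 600 nm growth. Pos ctrl CP55940 (top 92uM final); neg ctrl DMSO.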
TDP-43 yeast inh: rescues yeast growth from TDP-43 toxicity; TDP-43 expressing yeast growth rescue, BacTiter-Glo, 24 h; Potency, µM (highest dose often 46.1 µM), actives largely listed as activators; 1.8% of 410,000 active; AID 652104; also: nearly all actives have a fitted effect of over 50% in size
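Growth rescue of TDP-43-toxic yeast measured as ATP luminescence (BacTiter-Glo). Cells grown to mid-log in raffinose, induced in galactose at OD600=0.02, exposed to compound 24 hr at 30 deg C.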
Each line names hits and unclear results; the compound was inactive in the other large screens. The list is not random: actives were taken first. Their share in the collection is about 3.6%. Unless noted, calls follow the shape of the dose curve; as a rule, active = well fitted curve in the direction sought with a large enough effect; inconclusive = small, poorly fitted or top-dose-only effect, or another doubt; inactive = no such curve, though single readings can be large; an effect the other way counts as inactive or inconclusive.

Cc1cc[n+](-c2nc3ccccc3nc2[N-]S(=O)(=O)c2cccs2)cc1C	ClpP mod 8.91µM
Nc1c2c(nc3ccn(Cc4ccccc4)c(=O)c13)CCC2	ClpP mod 31.6µM
O=C(Nc1ccccc1Sc1ccccc1)c1cnn2c1NC(=C1CC1)C=C2C(F)(F)F	none (no result: Abeta rescue, Mm-Cpn inhibitor, FUS suppressor, TDP-43 yeast inh)
CCC(=O)Nc1cccc(-c2cnc3ccccc3n2)c1	TDP-43 yeast inh inconclusive
CCn1cc(C(=O)OCC(=O)N2C(C)CCCC2C)c(=O)c2ccc(C)nc21 (stereo not given)	ClpP mod 16µM
CCCOc1ccc(NC(=O)CC2C(=O)N(c3ccc(OC)cc3)C(=O)N2CCc2ccncc2)cc1 (stereo not given)	none (no result: aSyn rescue, Mm-Cpn inhibitor)
CCOC(=O)c1cc2c(=O)n3ccccc3nc2n(CCCOC)c1=NC(C)=O	ClpP mod 35µM, Mm-Cpn inhibitor inconclusive
COc1ccc2c(c1)c(=O)oc1cc(OCC(=O)N3CCCC(C)C3)ccc12 (stereo not given)	ClpP mod inconclusive, TDP-43 yeast inh 25µM
CCOc1ccc(NC(=O)c2oc3ccccc3c2NC(=O)c2cc3ccccc3o2)cc1	none (no result: aSyn rescue, Mm-Cpn inhibitor)
CCOC(=O)c1[nH]c2cc3c(cc2c1NC(=O)CN1CCC2(CC1)OCCO2)OCO3	aSyn rescue inconclusive, ClpP mod inconclusive
CCc1ccccc1Nc1ncnc2c1cnn2-c1ccc(Cl)cc1	ClpP mod 31.6µM (no result: aSyn rescue, Mm-Cpn inhibitor)
Cc1c(Cl)cccc1NC(=S)NCCc1ccc(Cl)cc1	Abeta rescue 10µM, TDP-43 yeast inh inconclusive (no result: ClpP mod)
CCOC(=O)c1ccccc1NC(=O)c1nn(-c2ccc(C)cc2)c(=O)n(C)c1=O	none (no result: aSyn rescue, Mm-Cpn inhibitor)
CN(C)c1ccc(CNc2nc(-c3ccco3)nn2S(=O)(=O)c2ccc3ccccc3c2)cc1	FUS suppressor inconclusive (no result: aSyn rescue, Mm-Cpn inhibitor)
COc1ccccc1NC(=O)Cc1ccc(-c2ccccc2)cc1	TDP-43 yeast inh 15.8µM

Assay outcomes as filed in PubChem.
